# A selection: hits, their analogues and other compounds. The true share with any hit is near 9.4%.
# ALDH1A1 block: blocks purified human ALDH1A1 activity; P00352; Purified ALDH1A1, NADH fluorescence, propionaldehyde substrate; Potency, µM (doses to about 75.3 µM), inactives show at the highest dose activity, negative = inhibition, hits mostly inhibitors; 7.3% of 220,000 active; AID 1030; active = well fitted inhibition curve with a large enough effect, not every such curve was filed as active; inconclusive = small, poorly fitted or top-dose-only effect, or another doubt; inactive = no such curve, though single readings can be large or run the other way;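 note: potency is the fitted concentration of half-maximal effect; plate controls were no enzyme wells and a reference inhibitor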
# HPGD block: HPGD (human) dehydrogenase inhibition | purified HPGD, NADH fluorescence kinetic, PGE2 substrate | Potency, µM, for the others: at the highest dose activity change, negative = inhibition, usual class: inhibitors | 4.3% of 150,000 active; active = well fitted inhibition curve with a large enough effect, not every such curve was filed as active; inconclusive = small, poorly fitted or top-dose-only effect, or another doubt; inactive = no such curve, though single readings can be large or run the other way; note: potency is the fitted concentration of half-maximal effect; % is set by controls: 0 for no effect and ±100 for the full control effect
# Target sequence (P15428 whole entry, looked up): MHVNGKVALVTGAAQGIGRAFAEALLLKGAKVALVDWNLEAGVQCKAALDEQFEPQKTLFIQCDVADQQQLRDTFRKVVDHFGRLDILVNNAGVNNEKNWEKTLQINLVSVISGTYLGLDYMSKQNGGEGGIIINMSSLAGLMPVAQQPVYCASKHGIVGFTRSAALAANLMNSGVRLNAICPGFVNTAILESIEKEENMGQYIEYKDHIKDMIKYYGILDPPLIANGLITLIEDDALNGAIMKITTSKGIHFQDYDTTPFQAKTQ
#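 NADH formation kinetics: reaction with 30 uM PGE2 and 1 mM NAD+ (final), 20 nM enzyme, Tris-HCl pH 8 with Tween 20, after 15 min compound preincubation at room temperature. Fluorescence change, last versus first of five reads.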
# IMPase Li cell: IMPase inhibition in cells with lithium potentiation; CHO-M1 cells, IP1 TR-FRET (IP-One), carbachol + lithium; AID 1457; 0.35% of 210,000 active; Potency, µM (highest dose often 59.4 µM), inactives show top-dose activity, negative = IMPase inhibition, actives largely listed as inhibitors;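 note: IP1 builds up when IMPase is blocked and the TR-FRET signal falls; potency is the fitted concentration of half-maximal effect; plate controls were basal vehicle for no effect and high inhibitor control for full effect; nearly all actives have a fitted effect of over 50% in size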
#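 Steps: plate 2000 CHO-M1 cells per well and culture 16–30 h; add compound and lithium; incubate 30 min, 37C; add d2-IP1 tracer and Eu cryptate anti-IP1 antibody in lysis buffer; read after 10 min at room temperature.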
# IMPase cell inh: membrane-permeable compound that blocks inositol monophosphatase. P97697. CHO-M1 cells, IP1 accumulation, HTRF TR-FRET ratio. inhibition (IP1 accumulation), % at 46.1 µM. 120,000 tested, under 10 active; active = well fitted curve in the direction sought with a large enough effect in the signal ratio, not every such curve was filed as active; inconclusive = small, poorly fitted or top-dose-only effect, or a change in a side signal; inactive = no such curve, though single readings can be large or run the other way; the % refers to the signal ratio;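 note: cells stimulated with carbachol in lithium chloride buffer; plate controls were DMSO basal wells for no effect and reference inhibitor wells for full effect; higher means more IMPase inhibition seen as more IP1 and lower FRET ratio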
# Target sequence (P97697 whole entry, looked up): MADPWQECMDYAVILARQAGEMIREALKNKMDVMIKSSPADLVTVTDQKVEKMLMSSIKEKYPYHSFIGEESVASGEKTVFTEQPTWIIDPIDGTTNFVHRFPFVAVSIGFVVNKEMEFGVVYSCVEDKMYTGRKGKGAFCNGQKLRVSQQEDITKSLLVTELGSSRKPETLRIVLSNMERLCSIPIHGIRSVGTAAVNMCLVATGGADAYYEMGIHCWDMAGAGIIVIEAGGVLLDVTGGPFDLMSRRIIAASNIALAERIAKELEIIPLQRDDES
#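 Carbachol-driven Gq signalling in CHO-M1 cells (2000/well) generates IP1. Compounds that block IMPase raise IP1 and so reduce the FRET signal from Eu-anti-IP1 and d2-IP1 after a 10 min room-temperature lysis.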
# HTT aggregate: inhibitors of mutant huntingtin aggregate formation in PC12 cells; PC12 HttQ103-GFP aggregates, Acumen cytometry, 40 h; Potency, µM (series often up to 46.1 µM), for inactives: at the highest dose activity change, negative = inhibition, actives largely listed as inhibitors; 1.1% of 220,000 active; AID 1688; note: potency is the fitted concentration of half-maximal effect; % is set by controls: 0 for no effect and ±100 for the full control effect; nearly all actives have a fitted effect of over 60% in size
#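 Using laser scanning cytometry, GFP-positive aggregates were counted after lysis of PC12 cells induced with 100 nM tebufenozide to express HTT exon 1 Q103–GFP. Compounds were tested in titration.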
# HTT cytoprotect: cytoprotection in Huntington HTT-Q103 PC12 cell model; AID 1471; 0.14% of 230,000 active; PC12 HTT-Q103 induced, cytoprotection, ATP luminescence, 40 h; Potency, µM (doses to about 56.4 µM), inactives show cytoprotection (ATP increase), hits mostly activators; note: potency is the fitted concentration of half-maximal effect; % of control where 0% means no effect; nearly all actives have a fitted effect of over 45% in size
#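 Rat PC12, Q103 Htt exon1-GFP fusion, ecdysone promoter; tebufenozide inducer 100 nM final; compound titration; qHTS, 1500 cells/well; ATPlite luminescent read.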
# Starred values were filed as active, the others as inactive; ? = inconclusive; / = not tested or not shown; [ ] = another dose, or the depositor's remark. Unless noted, calls come from the whole dose curve; as a rule, active = well fitted curve in the direction sought with a large enough effect; inconclusive = small, poorly fitted or top-dose-only effect, or another doubt; inactive = no such curve, though single readings can be large; an effect the other way counts as inactive or inconclusive.
SMILES,ALDH1A1 block,HPGD block,IMPase Li cell,IMPase cell inh,HTT aggregate,HTT cytoprotect
CC(C)(C)c1ccc(O)c(CN(Cc2cc(C(C)(C)C)ccc2O)C2CCCCC2)c1,7.9%[13.5 µM],-12.4%,-12.9%,/,/,-0.8%[10 µM]
CC1CC(C)CN(S(=O)(=O)c2ccc(C(=O)Nc3nnc(-c4cccs4)o3)cc2)C1 (stereo not drawn),1.5%,-9.5%,3.0%[38.3 µM],3.4,7.94µM*,-71.4%
O=C(O)CCc1ccc(-c2ccccc2)o1,3.55µM*,-25.3%,13.4%[38.3 µM],-3.1,?,-86.2%[10 µM]
O=C(Nc1nnc(COc2ccc(F)cc2)s1)c1cccs1,0.8%,-19.8%,10.7%,-1.5,2.4%,13.0%[10 µM]
CCc1ccc(N2C(=O)CN(Cc3sccc3C)C2=S)cc1,-3.4%,/,8.4%,/,-9.2%,-12.8%
CCN1CCN(C(=S)c2ccc(O)cc2)CC1,?,/,5.2%,/,10.7%[9.22 µM],13.0%[10 µM]
O=C1NC(c2ccccc2)Nc2c1sc(=S)n2-c1ccccc1 (stereo not drawn),31.6µM*,/,7.2%,/,?,-1.1%
CN(CC(=O)N1CC(=O)N(CCc2ccccc2)C(=O)C1)S(=O)(=O)c1cccc2nsnc12,?,-1.1%,4.3%[38.3 µM],2.5,-4.5%,-8.0%
O=C(/C=C1\NCC2c3ccccc3CCN2C1=O)c1ccccc1 (stereo not drawn),20µM*,-19.5%,8.4%[38.3 µM],0.5,-2.2%,-81.9%
C=CCOC(=O)C1=C(C)NC(SCC(=O)N(CC)CC)=C(C#N)C1c1ccco1 (stereo not drawn),?,17.8µM*,29.6%[38.3 µM],3.5,29.4%,7.5%[1.9 µM]
Cc1cccc(Nc2c([N+](=O)[O-])c(=O)oc3ccccc23)c1,/,/,/,/,-6.2%[9.22 µM],9.3%[10 µM]
CCCCn1c(=O)c(-c2ccccc2)c(O)c2ccccc21,?,-9.5%,-6.5%[38.3 µM],-2.4,14.6%,-4.2%
COC(=O)C1=C(C(=O)OC)[C@@H]2N(Cc3ccccc3)c3ccccc3[C@@]23C[C@@H](C(=O)OC)N(S(=O)(=O)c2ccc(C#N)cc2)C3=N1,-5.7%[13.5 µM],-9.1%,5.0%,/,/,3.6%[10 µM]
O=C(Nc1nnc(-c2ccco2)o1)c1ccc([N+](=O)[O-])s1,?,/,0.0%,/,11.2µM*,-173.3%
CC1(O)CC2C(CC1O)C2(C)C (stereo not drawn),3.0%,-8.5%,10.5%,/,/,/
COc1ccc(-c2nnc3sc(-c4ccccc4OC)nn23)cc1,-7.9%,?,-4.3%[38.3 µM],-7.4,-9.6%,-9.5%
Cc1ccc(C2C(C#N)=C(N)SC(N)=C2C#N)c(C)c1,?,?,7.94µM*,0.4,8.7%,-5.3%
Cc1ccc(/C=N/n2c(-c3ccc(Cl)cc3)n[nH]c2=S)s1,3.7%,/,6.4%,/,-0.9%,-0.1%
Oc1ccc(N=Cc2cc(Br)c(N3CCOCC3)o2)cc1,8.91µM*,-25.0%,41.0%,/,?,/
COc1ccc(-n2c(SCC3CNC(=O)O3)nnc2-c2ccc(Cl)cc2)cc1 (stereo not drawn),8.91µM*,-3.7%,8.5%,/,6.0%,7.0%[10 µM]
COc1ccc(C(=O)N2CCC3(CC2)CCN(c2ccncc2)CC3)cc1,7.5%,-3.6%,24.4%,/,/,24.6%
COc1cccc(Nc2nc3ccccc3nc2NS(=O)(=O)c2cccs2)c1,?,-28.7%,6.8%[38.3 µM],1.0,14.1µM*,-76.6%
CC(C)(C)C(=O)Nc1ccc(C(=O)N/N=C/c2ccccc2OC(=O)c2ccccc2)cc1,7.7%,-8.0%,6.9%[38.3 µM],-0.6,11.2µM*,-101.6%
N#CCCn1c(=O)c(-c2ccccc2)nc2cnc(OCc3ccccc3)nc21,?,?,11.2µM*,/,/,-30.2%
CC(C(=O)c1ccc(-c2ccccc2)cc1)[n+]1cccc(NC(=O)c2ccccc2)c1 (stereo not drawn),/,/,/,/,-17.7%[9.22 µM],13.9%[10 µM]
CC(C)OC(=O)n1c(=S)oc2ccccc21,7.08µM*,?,14.2%[38.3 µM],1.1,5.3%[9.22 µM],7.5%

# Screening data: PubChem, National Center for Advancing Translational Sciences (NCATS)
